# Results from the supplement of paper PMC6411743.
# ± gives the standard deviation of the averaged measurements. About 5,400 targets were measured; listed, in parts, are those with the largest changes and a random draw of the rest.
# Biological target: T1, FARSB (UniProt Q9NSD9)
# T1 sequence (whole entry): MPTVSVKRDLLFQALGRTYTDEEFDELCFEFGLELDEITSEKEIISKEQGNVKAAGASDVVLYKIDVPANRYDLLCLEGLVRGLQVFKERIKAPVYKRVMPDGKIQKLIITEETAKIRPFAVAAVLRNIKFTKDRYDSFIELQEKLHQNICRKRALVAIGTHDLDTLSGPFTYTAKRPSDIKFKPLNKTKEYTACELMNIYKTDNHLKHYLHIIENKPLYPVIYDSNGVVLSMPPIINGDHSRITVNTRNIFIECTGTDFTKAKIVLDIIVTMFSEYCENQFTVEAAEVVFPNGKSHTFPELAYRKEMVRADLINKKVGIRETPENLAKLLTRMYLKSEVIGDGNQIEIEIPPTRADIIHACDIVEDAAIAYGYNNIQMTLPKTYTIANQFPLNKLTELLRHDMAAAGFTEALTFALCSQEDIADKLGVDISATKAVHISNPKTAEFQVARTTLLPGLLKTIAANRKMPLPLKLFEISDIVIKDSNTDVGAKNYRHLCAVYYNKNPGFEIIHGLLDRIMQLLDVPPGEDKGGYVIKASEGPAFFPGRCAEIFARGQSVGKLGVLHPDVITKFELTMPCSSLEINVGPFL
# Assay: NP40-soluble protein abundance relative to vehicle (solubility fold change) (ratio); higher = more soluble protein in presence of GTP
# Protocol: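 Solubility proteome profiling in Jurkat crude lysate. Lysate was treated with Mg-GTP (0.1-10 mM) for 10 min at room temperature and 3 min at 37 °C, then solubilised with 0.8% NP40 and benzonase, followed by ultracentrifugation. Proteins were quantified by TMT10 LC-MS/MS; the value is the NP40-soluble abundance relative to the NP40-processed vehicle, from 3 independent experiments.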
structure (smiles),measurement,setting,value
Nc1nc2c(ncn2[C@@H]2O[C@H](COP(=O)(O)OP(=O)(O)OP(=O)(O)O)[C@@H](O)[C@H]2O)c(=O)[nH]1 [guanosine triphosphate],NP40-soluble protein abundance,concentration: 0.1mM,1.05 ± 0.043
same,NP40-soluble protein abundance,concentration: 0.5mM,1.06 ± 0.074
same,NP40-soluble protein abundance,concentration: 1mM,0.933 ± 0.035
same,NP40-soluble protein abundance,concentration: 2mM,0.944 ± 0.091
same,NP40-soluble protein abundance,concentration: 4mM,0.954 ± 0.064
same,NP40-soluble protein abundance,concentration: 6mM,0.925 ± 0.059
same,NP40-soluble protein abundance,concentration: 8mM,0.875 ± 0.012
same,NP40-soluble protein abundance,concentration: 10mM,0.844 ± 0.057
